Sampled rows, rich in hits. Any-hit rate of the full collection: about 2.2%.
PGC1a acetyl inh – inhibitors of PGC1a acetylation signal, primary screen, cell-based, U2OS, AlphaScreen, inhibitor mode | AlphaScreen anti-acetyl-lysine; with virally co-expressed GCN5 acetyltransferase | inhibition, % at 15.6 µM | 0.17% of 350,000 active | AID 651687, 2012;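 active means every replicate shows inhibition of at least 40%; inconclusive means mean inhibition at least 40% but some replicate below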;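 further: 0% = neutral control wells and 100% = positive control wells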
miR122 inh – miR-122 Renilla sensor signal increase in Huh7, primary screen, miR-122 inhibitor project, cell-based, single point, plate reader. Huh7 miR-122 Renilla luciferase sensor, 48 h; neutral wells = 0, positive control = 100. 0.3% of 340,000 active. activation (reporter increase), % at 12.5 µM;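 active means mean replicate activation score at least 90 and every replicate individually at or above 90; inconclusive means only one of the two criteria met; inactive means neither criterion met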;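 further: higher luciferase means less miR-122 activity so hits act as miR-122 inhibitors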
Statin myotox sup – suppressors of statin myotoxicity in C2C12 myotubes, primary screen, cell-based, single point, plate reader | C2C12 myotubes + simvastatin, ATP luminescence, 48 h; scaled: DMSO 0, geranylgeraniol control 100 | rescue of ATP level, % at 7.49 µM | 0.78% of 330,000 active;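 active means mean ATP rescue above about 67%, or every replicate alone reaching that limit, limit read from the data, passing the limit was not always enough; inconclusive means no clear call, values can overlap the other calls; inactive means mean under the limit and some replicate under it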;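 further: myotubes were challenged with 10 µM simvastatin during compound exposure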
DENV2 CPE – inhibitors of DENV2 cytopathic effect, primary screen, cell-based, plate reader, single concentration; DENV2-infected cells, cytopathic effect rescue; CPE inhibition, % at 9.99 µM; 1.7% of 350,000 active; AID 651640, 2012; in the data active means CPE inhibition above about 20%, passing the limit was not always enough; inconclusive means no clear call, values can overlap the other calls; tested in BHK-21 cells;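 further: 0% = median of neutral control wells and 100% = median of positive control wells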
PvdQ inh – P. aeruginosa PvdQ acylase inhibitors, primary screen, biochemical, fluorescence, plate reader and imaging, single point. PvdQ acylase [Pseudomonas aeruginosa LESB58]. purified PvdQ acylase. inhibition, % at 10 µM. 0.063% of 340,000 active; in the data active means inhibition above about 30%, passing the limit was not always enough; inconclusive means no clear call, values can overlap the other calls;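 further: 0% = vehicle neutral wells and 100% = reference inhibitor wells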
* hit, by the source's call; ? = inconclusive; · = no result shown; ! = a repeat was not active; [ ] = remark or other dose.

SMILES	PGC1a acetyl inh	miR122 inh	Statin myotox sup	DENV2 CPE	PvdQ inh
Cc1cccc(C)c1NC(=O)C1(C)CSCC(=O)N1Cc1cccc(C(F)(F)F)c1 (centres undefined)	·	·	·	34*	·
COc1cccc(S(=O)(=O)N2CCCCN3[C@H](CO)[C@H](c4ccc(-c5ccccc5)cc4)[C@@H]3C2)c1	-4	7[16.7 µM]	·	-7	·
CN(C)C(=O)[C@H]1[C@H](CO)[C@H]2Cn3c(ccc(-c4ccccc4F)c3=O)[C@H]2N1C(=O)C1CC1	·	0[16.7 µM]	0	0	·
O=C(c1cccnc1)N1CC[C@@H]2[C@H]1c1cc(-c3ccc(F)cc3)ccc1N[C@@H]2CO	-1	-1[16.7 µM]	-26	-10	·
CC(=O)N1CC2(C1)[C@H](c1ccccc1)[C@@H](CO)N2CC1CCOCC1	4	·	·	61*	·
CC(C)Cc1nc2sc3c(=O)[nH]cnc3c2c2c1CCC2	·	126*	3	·	-12
O=C(Nc1ccc2ccccc2c1)C(C1CC1)n1c(=O)c(-c2cc3ccccc3[nH]2)nc2ccccc21 (centres undefined)	·	·	·	47*	·
COc1ccc(S(=O)(=O)Nc2cc(C)c(O)c(S(=O)(=O)c3ccccc3)c2)cc1	-35	129*	9	·	-5
COc1cccc(NC(=O)N2C[C@@H](O)COC[C@@H]3O[C@@H](CC(=O)NCc4ccccc4F)CC[C@H]32)c1	-7	3[16.7 µM]	4	9	·
C[C@H](CO)N1C[C@H](C)[C@@H](CN(C)Cc2cccnc2)Oc2cc(-c3ccccc3F)ccc2S1(=O)=O	-17	47[16.7 µM]	-17	46*	·
C/C=C/c1ccc([C@H]2[C@@H](CO)N3CCCCN(C(=O)Nc4ccc(OC)cc4)C[C@@H]23)cc1	-1	4[16.7 µM]	·	30*	·
COc1ccc(NC(=O)Nc2ccc3c(c2)C(=O)N([C@@H](C)CO)C[C@H](C)[C@@H](CN(C)S(=O)(=O)c2ccccc2)OCCCC[C@H](C)O3)cc1	-14	2[16.7 µM]	·	-5	·
C[C@H](CO)N1C[C@H](C)[C@H](CN(C)Cc2ccc(-c3ccccc3)cc2)Oc2c(NC(=O)c3nc4ccccc4s3)cccc2C1=O	22	2[16.7 µM]	·	41*	·
Cc1cc(N/N=C/c2ccc(O)c(C)c2O)nc(-c2ccccc2O)n1	·	101*	·	·	-2
Cc1ccc(S(=O)(=O)Nc2ccc3c(c2)C(=O)N([C@@H](C)CO)C[C@@H](C)[C@@H](CN(C)S(=O)(=O)c2cccs2)OCCCC[C@@H](C)O3)cc1	-11	-11[16.7 µM]	·	40*	·
CCOc1cc(C(=O)NCc2ccccc2)ccc1OCC(=O)N1CCOCC1	7	0	0	·	11
COCCCN1C(=O)c2ccc(C(=O)O)cc2C1=O	6	5	100*	·	-4
C[C@@H]1CN([C@H](C)CO)S(=O)(=O)c2ccc(C#CC3CCCC3)cc2O[C@@H]1CN(C)C	-9	-29[16.7 µM]	-29	-3	·
CCS(=O)(=O)NCC[C@@H]1CC[C@@H](NS(=O)(=O)c2ccccc2C)[C@H](CO)O1	5	·	-2	50*	·
COc1ccc(-c2cc(-c3ccccc3)c(C#N)c(S(C)=O)n2)cc1 (centres undefined)	85*	5	9	·	-14
Cc1ccc(NC(=O)c2ccc3c(c2)CCN3S(C)(=O)=O)cc1	·	-2	-8	30*	·
CCC(=O)Nc1ccc2c(c1)C(=O)N(C)[C@H]1CC[C@H](CC(=O)O)O[C@H]1CO2	3	15[16.7 µM]	5	-1	·
COc1ccc(S(=O)(=O)N(C)C[C@H]2Oc3ccc(N(C)C)cc3CC(=O)N([C@H](C)CO)C[C@H]2C)cc1	-6	0[16.7 µM]	-6	-15	·
COc1ccc(C#Cc2ccc([C@H]3[C@H]4CN(C(=O)Nc5ccccc5)CCCCN4[C@H]3CO)cc2)cc1	-4	42[16.7 µM]	·	-2	·
C/C=C/c1ccc([C@H]2[C@@H](CO)N(CCC(F)(F)F)C23CN(C(=O)COC)C3)cc1	0	·	·	-7	·
SMILES	PGC1a acetyl inh	miR122 inh	Statin myotox sup	DENV2 CPE	PvdQ inh
C[C@@H]1CN([C@H](C)CO)C(=O)Cc2cc(NS(C)(=O)=O)ccc2O[C@H]1CN(C)S(=O)(=O)c1ccc(F)cc1	7	10[16.7 µM]	-27	6	·
C[C@H](CO)N1C[C@H](C)[C@@H](CN(C)C(=O)c2ccccc2)OCCCC[C@H](C)Oc2ccc(NC(=O)C3CCCCC3)cc2C1=O	12	16[16.7 µM]	-18	34*	·
COc1cccc(NC(=O)CN(C)C(=O)Cc2ccc3c(c2)CCC3)c1	-15	-2	3	-3	-14
CCCN1C[C@@H](C)[C@@H](OC)CN(C)C(=O)c2ccc(NC(=O)c3cnccn3)cc2OC[C@@H]1C	-5	·	-9	22*	·
CCC(CO)Oc1cc(NCc2cccc(F)c2)c2ncn(C(C)C)c2c1 (centres undefined)	·	·	8	118*	9
CCN(CCCNC(=O)C1CCCN(S(=O)(=O)CC)C1)c1cccc(C)c1 (centres undefined)	-6	0	-5	·	11
O=C(NCCC(=O)N1CCN(c2ccccn2)CC1)c1ccc([N+](=O)[O-])cc1	·	·	-8	-2	-14
C[C@@H]1CN([C@H](C)CO)C(=O)c2cc(NC(=O)CCC(F)(F)F)ccc2O[C@@H](C)CCCCO[C@H]1CN(C)S(=O)(=O)c1cccs1	-11	19[16.7 µM]	·	0	·
C[C@H]1CN([C@@H](C)CO)C(=O)Cc2cc(NS(=O)(=O)c3ccccc3)ccc2O[C@@H]1CN(C)C(=O)Nc1ccccc1	9	-1[16.7 µM]	26	23*	·
Cc1noc(C)c1NC(=O)Nc1ccc2c(c1)C(=O)N([C@@H](C)CO)C[C@H](C)[C@@H](CN(C)Cc1ccc(Cl)c(Cl)c1)OCCCC[C@H](C)O2	-4	-1[16.7 µM]	·	27*	·
COc1ccc(NS(=O)(=O)c2ccc3c(c2)N(C(C)=O)CCO3)c(OC)c1	4	11	4	2	1
O=C(C[C@@H]1CC[C@H]2[C@@H](COC[C@@H](O)CN2Cc2ccc(Cl)cc2)O1)NCc1ccccc1Cl	-6	-6[16.7 µM]	37	-5	·
C[C@@H]1CN([C@H](C)CO)S(=O)(=O)c2ccc(-c3cccc(C#N)c3)cc2O[C@H]1CN(C)C(=O)Nc1cc(F)ccc1F	-3	2	-16	29*!	·
C[C@H](CO)N1C[C@H](C)[C@H](CN(C)Cc2ccc(C(=O)O)cc2)Oc2ccc(NC(=O)Nc3cccc4ccccc34)cc2CC1=O	2	6[16.7 µM]	6	5	·
Cn1nccc1C(=O)Nc1ccc(S(=O)(=O)N2CCCC2)cc1	10	-4	4	-1	-1
O=C(NC(=S)Nc1cccc2cc(O)ccc12)c1ccco1	2	1	3	44*	-17

Screens (PubChem BioAssay)
